Compound activity (PubChem BioAssay)
HCV inh: HCV inhibition. Huh7.5.1 HCVcc-Cre infection, luciferase reporter, 44 h. Potency, µM (series often up to 41.8 µM), for inactives: top-dose activity change, negative = inhibition, usual class: inhibitors. actives 3.4% (n = 340,000); active = well fitted inhibition curve with a large enough effect; inconclusive = small, poorly fitted or top-dose-only effect, or another doubt; inactive = no such curve, though single readings can be large or run the other way; note: potency is the fitted concentration of half-maximal effect; % is set by controls: 0 for no effect and ±100 for the full control effect
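Whole-lifecycle infectious HCVcc-Cre system; cells 1,000/well, compound then virus (~0.5 moi) added 4 h after plating, 44 h culture. Luciferase read 15 sec following 15 min substrate incubation, room temp.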
Lassa entry inh: blocks Lassa virus binding to or entry into cells; Potency, µM (top dose mostly 37.9 µM), for the others: top-dose activity change, negative = inhibition, hits mostly inhibitors; AID 540256; actives 1.2% (n = 300,000); Lassa virus pseudotype entry inhibition, cell reporter; calls by dose curve; tested in HEK293 cells; note: potency is the fitted concentration of half-maximal effect; % is set by controls: 0 for no effect and ±100 for the full control effect; nearly all actives have a fitted effect of over 50% in size
Marburg entry inh: inhibitors of Marburg virus binding or cell entry. Potency, µM (titrated, usually from 37.8 µM), for inactives: top-dose activity change, negative = inhibition, actives largely listed as inhibitors. AID 540276. actives 1.8% (n = 300,000). Marburg virus pseudotyped entry inhibition, cell reporter; calls by dose curve; tested in HEK293 cells; note: potency is the fitted concentration of half-maximal effect; % is set by controls: 0 for no effect and ±100 for the full control effect
FMDV inh: foot and mouth disease virus antiviral activity | FMDV antiviral cell-based qHTS | Potency, µM (series often up to 57.9 µM), without a hit: top-dose activity change, negative = inhibition, actives largely listed as inhibitors | actives 1.2% (n = 410,000) | AID 1159524; calls by dose curve; tested in HEK293T cells; note: read-out not given here; potency is the fitted concentration of half-maximal effect; % is set by controls: 0 for no effect and ±100 for the full control effect; nearly all actives have a fitted effect of over 45% in size
HCMV inh: blocks human cytomegalovirus replication | activity change, negative = inhibition, % at 57.5 µM | HFF cells, HCMV-luciferase reporter, 72 h; active compounds read low | actives 4.5% (n = 410,000) | AID 1259415; in the data active = activity change below about -60%; inconclusive = no clear call, values can overlap the other calls; inactive = above about -39%; note: % is set by controls: 0 for no effect and ±100 for the full control effect
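Two compound doses tested in HFFs infected with HCMV-luciferase, MOI 1 PFU/cell, 72 h at 37C. Lysate luminescence read with OneGlo; data normalized against buffer-only and 10uM Salinomycin inhibitor controls.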
SARS PLP yeast: inhibitors of SARS-CoV papain-like protease in yeast; S. cerevisiae expressing SARS-CoV PLpro, growth rescue; actives 0.19% (n = 330,000); Potency, µM (top dose mostly 32.9 µM), without a hit: at the highest dose activity, positive = growth rescue, most hits filed as activators; calls by dose curve; note: potency is the fitted concentration of half-maximal effect; 0% is about no effect; nearly all actives have a fitted effect of over 55% in size
Numbers without * were called inactive; ? = inconclusive; . = not tested or not shown; ! = not confirmed by another sample; [ ] = remark or other dose. Hits are enriched below; roughly 8% of the tested compounds scored in any of these assays.

SMILES	HCV inh	Lassa entry inh	Marburg entry inh	FMDV inh	HCMV inh	SARS PLP yeast
Cc1ccc(CSc2ncn(-c3ccccc3)n2)cc1	12%	?	-9%	44%	20	-3%
CCN(c1ccccc1)S(=O)(=O)c1ccc(N2CCN(c3ccccc3O)CC2)nc1	?	.	.	?	7	4%
O=C(N/N=C/c1c(Cl)cccc1Cl)c1n[nH]c2c1CCCC2	?	?	-43%	73%	?	-4%
O=C(Nc1ccc(N2CCOCC2)c(Cl)c1)c1c(F)c(F)c(F)c(F)c1F	8.9µM*	-4%	-6%	?	-27	0%
Cc1ccc(SCC(=O)NCc2ccco2)cc1	8%	16%	-10%	28%	25	-18%
CCOC(=O)c1sc(NC(=O)Nc2ccccc2Cl)cc1C	?	7.9µM*	?	-1%	-74*	-16%
C[C@@H]1CN([C@@H](C)CO)C(=O)CCCn2nncc2CO[C@@H]1CN(C)S(=O)(=O)c1cccc(F)c1	.	.	.	-19%	22	.
Cc1cccc(C(=O)Nc2ccc(C(=O)OCc3cc(=O)n4c5c(sc4n3)CCCC5)cc2)c1	.	1%[46.1 µM]	.	21%	15	.
COc1ccc(-n2c(SCC(=O)Nc3cc(C(=O)O)ccc3C)nc3ccccc3c2=O)cc1Cl	31%	.	.	-10%	0	0%
Cc1cccn2c(=O)c3cc(C(=O)NCc4ccc(F)cc4)c(=N)n(CCCN4CCOCC4)c3nc12	?	.	.	4.5µM*	-35	.
CN(Cc1cnc2ccccn12)C(=O)c1cc(NC(=O)c2ccccc2)cc2ncn(C3CCCC3)c12	.	.	.	-8%	.	.
NS(=O)(=O)c1ccc(NCc2ccccc2OCc2ccccc2F)cc1	?	3%	?	.	?	-2%
COc1ccc(NC(=O)c2cccc(Cn3cc(Br)c([N+](=O)[O-])n3)c2)c(C)c1	10µM*	.	.	-13%	-18	-1%
Cc1cccn2c(CNC3CCCc4ccccc43)c(C(=O)N3CCCCC3)nc12 (centres undefined)	-5%	?	10µM*	-18%	-8	0%
CC(CNC(=O)c1ccc(CSc2nc3ccncc3n2Cc2cccc(F)c2)cc1)c1ccccc1 (centres undefined)	.	.	?	?	-70*	.
Cc1cc[n+](-c2[nH]c(=O)sc2/C=N/NC([S-])=Nc2ccccc2)cc1	?	5%	?	-11%	-61*	-72%
O=C(NCCCN1CCN(c2ccccc2F)CC1)c1cc2c(s1)-c1ccccc1OC2	.	.	-25%[46.1 µM]	1%	?	.
Nn1c(SCc2ccc(Br)cc2)nnc1-c1ccncc1	-3%	.	.	-7%	-63*	0%
C/C(=N\OC(=O)c1c(-c2ccccc2Cl)noc1C)c1ccncc1	-11%	?	?	?	-1	2%
O=[N+]([O-])/C=C/c1cn(Cc2ccccc2)c2ccccc12	-6%	-30%	?	-40%	-104*	-27%
Cc1nn(Cc2ccccc2)c(C)c1C(=O)OCC(=O)c1cc(C)n(CC(F)(F)F)c1C	8.9µM*	1.8µM*	?	0%	-11	3%
COC(=O)/C(=C1/Oc2cc(C)oc(=O)c2S1)C(F)(F)F	10µM*	?	?	28µM*	?	-35%
CC(C)Oc1cccc(C(=O)Nc2ccc(N3CCN(C)CC3)cc2)c1	-15%	.	.	56%	44	2%
c1cc(-c2nnc3sc(C4CCCCC4)nn23)ccn1	-18%	4%	-3%	-21%	-80*	-2%
COc1cccc(OC)c1C(=O)Nc1ccc2c(c1)CCCN2S(=O)(=O)c1ccc(C)cc1	?	8%[46.1 µM]	.	-13%	-64*!	-1%
SMILES	HCV inh	Lassa entry inh	Marburg entry inh	FMDV inh	HCMV inh	SARS PLP yeast
CC(C)CN(CCNC(=O)CN1C(=O)COc2ccc(S(=O)(=O)N3CCC(C)CC3)cc21)CC(C)C	8%	18%[46.1 µM]	-13%[46.1 µM]	-19%	-13	4%
COc1ccc(NC(=O)c2ccccc2)cc1	0.56µM*	.	.	51%	-18	-3%
Cc1ccc(OCCNC(=O)c2cccc(Oc3ccc(C(F)(F)F)cc3[N+](=O)[O-])c2)cc1	?	?	15%	?	-80*	12%
Cc1cc(NC(=O)OC2CCCCC2)ccc1[N+](=O)[O-]	?	?	10µM*	30%	50	-4%
Cc1ccc(C(=O)c2no[n+]([O-])c2C(=O)c2ccc(C)cc2)cc1	?	-15%[46.1 µM]	9%	?	-99*	-139%
COCc1cc(C)nc(SCc2nc3ccccc3c(=O)[nH]2)c1C#N	-27%	-1%[46.1 µM]	?	0%	-2	3%
CCC(=O)Oc1ccc(NC(=O)CSCc2ccccc2)cc1	-1%	.	.	63%	-73*	0%
COc1cc(C(=O)N/N=C(\C)c2ccccn2)cc(OC)c1OC	-25%	?	?	-13%	-88*	3%
COc1ccc2nc(NN=C(C)c3ccccn3)cc(C)c2c1	?	?	?	-15%	-99*	.
COc1cccc(-c2nc3cc(SC)ccc3cc2CN(C(=O)c2sccc2C)C2CC2)c1	.	.	.	-3%	.	.
c1ccc(-n2cnc3ccccc32)nc1	-23%	14%	-9%	9%	?	-8%
CCOc1ccc(C(c2c(O)cc(C)n(Cc3ccco3)c2=O)N2CCCCC2)cc1 (centres undefined)	.	?	.	-6%	7	.
CC(C)Nc1ncnc2ccc(Br)cc12	?	?	?	?	-96*	-7%
COc1ccc(C(=O)NC(Nc2ccccc2)C(Cl)(Cl)Cl)cc1 (centres undefined)	7.9µM*	-27%	-17%	-24%	?	-8%
CCCSCCCNC(=O)CN1C(=O)COc2ccc(S(=O)(=O)N3CCC(C)CC3)cc21	.	-6%[46.1 µM]	-1%[46.1 µM]	-13%	-8	.
Cc1ccc(C)c(N(C)C(=O)c2cc3c(s2)-c2ccccc2OC3)c1	.	.	29%[46.1 µM]	-19%	8	.
Cc1c(NC(=O)c2cc(-c3ccccc3)nc3ccccc23)c(=O)n(-c2ccccc2)n1C	-30%	2%	?	-20%	-15	4%
COc1ccccc1NC(=O)CN1C(=O)CC(C)S(=O)(=O)c2ccccc21 (centres undefined)	.	6%	7%	-17%	13	?
Cc1ccc2c(c1)-c1onc(C(=O)N3CCN(c4cc(Cl)ccc4C)CC3)c1CO2	.	28%[46.1 µM]	.	-21%	-6	.
CCN(CC)S(=O)(=O)c1ccc2oc(SCc3ccc(F)cc3)nc2c1	?	11µM*	?	?	?	-12%
